An excerpt weighted towards active compounds, which were near 3.8% of everything screened.
S2 tox = viability counter-screen for ATXN expression inhibitors; S2 cells (HEK-293 line with an ATXN2-luciferase reporter) viability, CellTiter-Fluor protease fluorescence, 24 h; Potency, µM (titrated, usually from 56.7 µM), usual class: cytotoxic; 400,000 tested, 0.49% active; further: nearly all actives have a fitted effect of over 40% in size
TGFb inhibitor = blocks TGF-b signaling. HepG2 CAGA-GFP TGF-b/SMAD3 reporter, GFP fluorescence, 18 h; TGF-beta stimulated, 500 pg/mL final. Potency, µM (titrated, usually from 46.1 µM), for the others: at the top dose activity, negative = inhibition, most hits filed as inhibitors. 410,000 tested, 1.2% active; further: on the % scale 0 is the no-effect control and ±100 the full control effect; nearly all actives have a fitted effect of over 65% in size
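Inhibition was scored as loss of TGF-beta-induced (500 pg/mL final, 18 hours, 37 degrees C) GFP in HEPG2 cells carrying a CAGA-GFP reporter, in DMEM with 1% FBS. Well GFP was summed per cell; Activity was normalised to unstimulated and stimulated DMSO wells, then concentration-response fitting.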
Nrf2 block = blocks Nrf2 signaling. AID 504444. 360,000 tested, 2.1% active. A549 ARE-Fluc reporter, luciferase luminescence, 18-24 h. Potency, µM (series often up to 46 µM), inactives show at the highest dose activity change, negative = inhibition, actives largely listed as inhibitors; further: on the % scale 0 is the no-effect control and ±100 the full control effect; nearly all actives have a fitted effect of over 60% in size
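Quantitative HTS in A549 cells stably bearing an antioxidant response element-firefly luciferase construct. Inhibition of Nrf2-driven transcription was scored by luminescence after 18-24 h of compound exposure at 37 °C.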
ATXN2 expr inh = ATXN2 expression inhibition. HEK-293 ATXN2-luciferase reporter, luminescence, 24 h. Potency, µM (highest dose often 57 µM), for the others: at the highest dose activity change, negative = inhibition, hits mostly inhibitors. 360,000 tested, 0.72% active. AID 1745845; further: on the % scale 0 is the no-effect control and ±100 the full control effect; nearly all actives have a fitted effect of over 55% in size
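qHTS (up to 57 uM final) was run with 24 h compound exposure of reporter cells at 37 °C. Each well was multiplexed: SteadyGlo luminescence measured ATXN2-luciferase expression after a fluorogenic Gly-Phe-AFC viability readout (25 uM final).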
A549 viability = A549 cytotoxicity, counter-screen for Nrf2 inhibitors. AID 504648. A549 ARE-Fluc cells, CellTiter-Fluor viability, 18-24 h. Potency, µM (series often up to 46 µM), for inactives: top-dose activity change, negative = cytotoxicity, usual class: inhibitors. 390,000 tested, 0.16% active; further: on the % scale 0 is the no-effect control and ±100 the full control effect
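Cytotoxicity counterscreen: CellTiter-Fluor fluorescence was measured in A549 ARE_Fluc cells after 18-24 h of compound exposure in a concentration series. The subsequent BugLite luminescent read reports ARE-luciferase activity.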
HepG2 tox = counter-screen for TGF-b inhibitors: cytotoxicity in HepG2 cells. HepG2 CAGA-GFP viability, ATP luminescence, 18 h. Potency, µM (highest dose often 46.1 µM), without a hit: top-dose activity change, negative = cytotoxicity, actives largely listed as cytotoxic. 410,000 tested, 0.76% active. AID 588856
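CellTiter-Glo luminescence gave cytotoxicity after 18 hours at 37 degrees C. The cells were HepG2 CAGA-GFP in 1% FBS DMEM, stimulated with 500 pg/mL TGF-beta after compound addition. %Activity was normalised to no-cell wells (complete cell-killing) and DMSO (no toxicity), and curves were fitted and classified.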
* marks the source's active call; other numbers are inactive results; [ ] = another dose, or the depositor's remark. The call rests on the fitted dose curve; in most records, active means well fitted curve in the direction sought with a large enough effect; inconclusive means small, poorly fitted or top-dose-only effect, or another doubt; inactive means no such curve, though single readings can be large; an effect the other way counts as inactive or inconclusive. Potency means the concentration at half of the fitted maximal effect.

For CC(Nc1nc(-c2ccc(F)cc2)cs1)c1nc2cc(C(F)(F)F)ccc2n1CCOCCO (stereo not drawn) the results were S2 tox inactive, TGFb inhibitor -15.4%, Nrf2 block 2.5%, ATXN2 expr inh 6.2%, A549 viability -2.6% and HepG2 tox -18.3%.
Cc1ccccc1Oc1nc2c(C)cccn2c(=O)c1/C=C(\C#N)C(=O)NC1CCS(=O)(=O)C1 (stereo not drawn) was read as S2 tox inconclusive, TGFb inhibitor inconclusive, Nrf2 block -20.3%, ATXN2 expr inh -31.3%, A549 viability -1.1% and HepG2 tox 6.31µM*.
`CN(C)c1ccc(CC(=O)N2CCCCC2c2cc(C(=O)Nc3ccccc3)no2)cc1` (stereo not drawn) gave S2 tox inconclusive, TGFb inhibitor -10.8%, ATXN2 expr inh inconclusive and HepG2 tox -32.0%.
Screening O=C(O)CCn1c2c(c3ccccc31)CCCC2 returned S2 tox inactive, TGFb inhibitor -0.8%, Nrf2 block -6.5%, ATXN2 expr inh 3.1%, A549 viability -1.3% and HepG2 tox 5.8%.
Screening CCOC(=O)C1(Cc2cccc(F)c2)CCN(C(=O)c2ccoc2C)CC1 returned S2 tox inactive, TGFb inhibitor -5.3%, Nrf2 block -6.0%, ATXN2 expr inh 3.4%, A549 viability -2.5% and HepG2 tox -21.1%.
For CCCCOc1ccc(C(=O)NNC(=O)c2cnccn2)cc1OC the results were S2 tox inactive, TGFb inhibitor 22.1%, Nrf2 block 10.3µM*, ATXN2 expr inh inconclusive, A549 viability 0.3% and HepG2 tox -34.2%.
For CC1CN(c2ncnc3c2c(-c2ccccc2)cn3-c2ccc(F)cc2)CC(C)O1 (stereo not drawn) the results were S2 tox inactive, TGFb inhibitor -18.6%, Nrf2 block 18.4µM*, ATXN2 expr inh -33.6%, A549 viability inconclusive and HepG2 tox -1.0%.
`O=C1N(Cc2cccc(Cl)c2)C[C@@H]2C[C@@H](c3cccn3-c3cccnc3)N3CCC[C@@]123` gave S2 tox inconclusive, TGFb inhibitor 15.8µM*, Nrf2 block 20.6µM*, ATXN2 expr inh inconclusive, A549 viability -13.4% and HepG2 tox -42.1%.
`CN(Cc1ccccc1)S(=O)(=O)c1ccc(NC(=S)NC(=O)C(C)(C)C)cc1` gave S2 tox inconclusive, TGFb inhibitor -19.7%, Nrf2 block -12.1%, ATXN2 expr inh -11.9%, A549 viability 4.3% and HepG2 tox -23.7%.
For C#Cc1ccc([C@@H]2C=C(C(=O)OCC=C)O[C@H](OCc3ccc(CO)cc3)C2)cc1 the results were S2 tox inactive, TGFb inhibitor -16.1%, Nrf2 block -6.9%, ATXN2 expr inh -1.2%, A549 viability 5.7% and HepG2 tox -14.8%.
`Cc1cc(N2CCN(S(=O)(=O)c3ccc(Cl)c(Cl)c3)CC2)c2ccccc2n1` gave S2 tox inactive, TGFb inhibitor inconclusive, Nrf2 block 23.1µM*, ATXN2 expr inh -29.6%, A549 viability -3.0% and HepG2 tox -42.6%.
For Cn1nc(-c2ccc(F)cc2)nc2c(=O)n(C)c(=O)nc1-2 the results were TGFb inhibitor 0.891µM*, Nrf2 block 2.31µM*, A549 viability 2.91µM* and HepG2 tox 0.891µM*.
For CCN1CCCC1CN(Cc1cc2ccc(C)c(C)c2[nH]c1=O)C(=O)Nc1ccccc1OC (stereo not drawn) the results were S2 tox inactive, TGFb inhibitor inconclusive, Nrf2 block inconclusive, ATXN2 expr inh 8.9%, A549 viability inconclusive and HepG2 tox -29.6%.
For Cc1cc2nc(-c3ccc(SCc4ccc(C(=O)O)cc4)nc3)[nH]c2cc1C the results were S2 tox inactive, TGFb inhibitor -5.6%, Nrf2 block inconclusive, ATXN2 expr inh 48.1%[11.3 µM], A549 viability -21.3% and HepG2 tox 3.6%.
Screening Cc1ccc(C)c(N2CCN(C(=O)c3cc4c(=O)n(Cc5ccccc5)ccc4nc3C)CC2)c1 returned S2 tox inconclusive, TGFb inhibitor 10µM*, Nrf2 block inconclusive, ATXN2 expr inh inconclusive, A549 viability -12.2% and HepG2 tox -33.5%.
`CC(C)(C)C(=O)Cn1ncc(Cl)c(Cl)c1=O` gave S2 tox 7.94µM*, TGFb inhibitor -0.7%, Nrf2 block inconclusive, A549 viability -11.7% and HepG2 tox -9.1%.
`CC(NC(=O)C(=O)N/N=C\c1cccc([N+](=O)[O-])c1)c1ccccc1` (stereo not drawn) gave S2 tox inactive, TGFb inhibitor 5.3%, Nrf2 block -27.7%, ATXN2 expr inh -15.8%, A549 viability -9.7% and HepG2 tox 5.6%.
Screening O=C(c1oc2ccccc2c1CSCc1ccccc1)N1CCN(c2ncccn2)CC1 returned S2 tox inactive, TGFb inhibitor 15.8µM*, Nrf2 block inconclusive, ATXN2 expr inh inconclusive, A549 viability -0.6% and HepG2 tox -42.0%.
CCN(CC)S(=O)(=O)c1ccc(N2CCOCC2)c(NC(=O)c2cnccn2)c1 was read as S2 tox inactive, TGFb inhibitor -1.1%, Nrf2 block -5.5%, ATXN2 expr inh -9.7%, A549 viability 4.4% and HepG2 tox -44.0%.
For COC(=O)c1ccc2c(c1)C(C)(C)C(/C=C/c1ccc(OC)c(OC)c1OC)=[N+]2C the results were S2 tox inconclusive, TGFb inhibitor 10µM*, Nrf2 block 16.4µM*, ATXN2 expr inh 25.1µM*, A549 viability inconclusive and HepG2 tox -94.3%.
For C=CC(=O)Nc1cccc(Oc2cc(Cl)nc3[nH]ccc23)c1 the results were S2 tox 17.8µM*, TGFb inhibitor inconclusive, Nrf2 block -10.7%, ATXN2 expr inh inconclusive, A549 viability -8.7% and HepG2 tox -21.2%.
COc1ccc(-n2sc3ccc(F)cc3c2=O)cc1 was read as S2 tox 25.1µM*, TGFb inhibitor inconclusive, Nrf2 block -9.2%, ATXN2 expr inh inconclusive, A549 viability 12.6% and HepG2 tox -64.7%.
`N#Cc1cccnc1N1CCN(C(=O)c2cccc3c2C(=O)c2ccc(Cl)cc2S3(=O)=O)CC1` gave S2 tox 20µM*, TGFb inhibitor 2.9%, Nrf2 block inconclusive, ATXN2 expr inh inconclusive, A549 viability -3.6% and HepG2 tox -1.7%.
`Cc1ccc(NS(=O)(=O)c2cc3c(cc2-c2ccco2)NC(=O)CO3)cc1C` gave Nrf2 block 0.3% and A549 viability 0.2%.

Source: PubChem (National Center for Advancing Translational Sciences (NCATS))
